Source: PubChem BioAssay AID1159580 (chemical genetic matrix, 2015)
Among all 5,500 compounds or so, about 2,000 (36%) were called active. Roughly 18% stayed inconclusive and do not appear here. No stated cut-off is given here; in the data, active means normalized growth mostly below about 0.91 (no sharp cut-off); inconclusive means no clear call, values can overlap the other calls; inactive means mostly above about 0.92. This is one part of the list.

Assay: chemical genetic growth profiling, strain panel (AID 1159580);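 further: tested at 20 µM; growth read once vehicle control cultures reached saturation at 30 °C; 1 = growth at the plate median or of vehicle wells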
Settings: S. cerevisiae deletion strains, growth OD

Measured: normalized growth

CC(C)(C)C1=CC(=O)C=C(C(C)(C)C)C1=O
inactive: locus YAL013W, strain DEP1, stronger effect = lower value 1.03 | locus YBR229C, strain ROT2, stronger effect = lower value 1.04 | locus YDL101C, strain DUN1, stronger effect = lower value 0.997 | locus YDL134C, strain PPH21, stronger effect = lower value 1.01 | locus YDR150W, strain NUM1, stronger effect = lower value 0.979 | locus YEL061C, strain CIN8, stronger effect = lower value 1 | locus YGR078C, strain PAC10, stronger effect = lower value 1.01 | locus YHR030C, strain SLT2, stronger effect = lower value 0.996 | locus YHR087W, strain rtc3, stronger effect = lower value 1 | locus YJR043C, strain POL32, stronger effect = lower value 1.02 | locus YJR075W, strain HOC1, stronger effect = lower value 1.01 | locus YLR039C, strain RIC1, stronger effect = lower value 1.03 | locus YLR058C, strain SHM2 (second series), stronger effect = lower value 1.02 | locus YLR085C, strain ARP6, stronger effect = lower value 1.05 | locus YLR262C, strain YPT6, stronger effect = lower value 1 | locus YML094W, strain GIM5, stronger effect = lower value 1.01 | locus YMR219W, strain ESC1, stronger effect = lower value 1.01 | locus YMR263W, strain SAP30, stronger effect = lower value 1.02 | locus YMR307W, strain GAS1, stronger effect = lower value 1.02 | locus YNL153C, strain GIM3, stronger effect = lower value 1.03 | locus YNL298W, strain CLA4 (second series), stronger effect = lower value 1.03 | locus YNL322C, strain KRE1, stronger effect = lower value 1 | locus YNR030W, strain Alg12, stronger effect = lower value 1.03 | locus YOL006C, strain TOP1, stronger effect = lower value 1.05 | locus YPL055C, strain LGE1, stronger effect = lower value 1.02 | locus YPL241C, strain CIN2, stronger effect = lower value 0.999 | locus YPR135W, strain CTF4, stronger effect = lower value 1.07
